Reference: PubChem BioAssay (Tox21)
Results filed as inconclusive are left out. Where a structure was tested more than once in an assay, its records may differ in their call. The source made the active and inactive calls. Unless noted, calls come from the whole dose curve; as a rule, active = well fitted curve in the direction sought with a large enough effect in the repeat runs; inconclusive = weak or mixed curves; inactive = no such curve, though single readings can be large; an effect the other way counts as inactive or inconclusive.

Assays:
[1] = qHTS assay for small molecule agonists of the p53 signaling pathway (AID 651631; calls by dose curve; note: nearly all actives have a fitted effect of over 15% in size)
Procedure, shortened: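 Beta-lactamase reporter activity under p53 response elements was quantified in HCT-116 cells by FRET fluorescence, following 16 h incubation with test compounds at 37 °C and 2 h substrate development at room temperature.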

[2] = qHTS assay for small molecules that induce genotoxicity in human embryonic kidney cells expressing luciferase-tagged ATAD5 (AID 651632); note: nearly all actives have a fitted effect of over 15% in size
Procedure, shortened: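 Reporter cells (HEK293T) express luciferase-tagged ATAD5, a protein that accumulates after DNA damage. Treat 16 hr at 37C/5% CO2, add Amplite, wait 30 min at RT, and read luminescence.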

[3] = qHTS assay for small molecule agonists of the p53 signaling pathway - cell viability (AID 651633; calls by dose curve;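 note: p53RE-bla HCT reporter cells with a stable beta-lactamase p53 reporter; series mostly up to about 83 µM; nearly all actives have a fitted effect of over 30% in size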)
Procedure, shortened: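 Viability counter-read: CellTiter-Glo luminescence (30 min, room temperature) in the same p53RE-bla plates. These plates had been exposed to compounds for 16 h at 37 C.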

[4] = qHTS assay for small molecules that induce genotoxicity in human embryonic kidney cells expressing luciferase-tagged ATAD5 - cell viability (AID 651634; calls by dose curve; note: nearly all actives have a fitted effect of over 25% in size)
Procedure, shortened: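 Seeding of 2,000 HEK293T ATAD5-luciferase cells per well preceded pin-tool compound transfer. Plates sat 15.5 hr at 37C under 5% CO2, then fluorescence was read after 30 min with CellTiter-Fluor.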

[5] = qHTS assay to test for compound auto fluorescence at 590 nm (red) in HepG2 cells (AID 720674)
Procedure, shortened: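 Red autofluorescence (Ex/Em 540/590 nm, Rose Bengal sodium equivalents) was measured in HepG2 cells, 2,000 per well in MEM plus 10% FBS, plated overnight at 37 C. Readings were taken 1 hr after adding 23 nL compound or DMSO, at 37 C and 5% CO2.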

[6] = qHTS assay to test for compound auto fluorescence at 535 nm (green) in HepG2 cells (AID 720675)
[7] = qHTS assay to test for compound auto fluorescence at 460 nm (blue) in HEK293 cells (AID 720678)
Procedure, shortened: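 Cells were seeded and left to adhere for 4-5 hr at 37C. Compounds were then pin-transferred. After an overnight incubation at 37C under 5% CO2, intrinsic fluorescence at 405/460 nm was measured and referenced to triamterene.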

[8] = qHTS assay to test for compound auto fluorescence at 590 nm (red) in HEK293 cells (AID 720679)
Procedure, shortened: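 Each well held 2,000 HEK293 cells in medium containing 10% dialyzed FBS. Following 4-5 hr attachment at 37C, 23 nL test compound or DMSO was added; plates sat overnight, and red fluorescence (540/590nm) was recorded.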

[9] = qHTS assay to test for compound auto fluorescence at 460 nm (blue) in HEK293 cell free culture (AID 720681)
Procedure, shortened: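 Blue fluorescence (Ex 405/Em 460 nm, triamterene-equivalent) was read immediately after pin transfer of compound or DMSO into medium (DMEM, 10% FBS) without cells.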

[10] = qHTS assay to test for compound auto fluorescence at 535 nm (green) in HEK293 cell free culture (AID 720682)
Procedure, shortened: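 Each library compound, or DMSO control, is added by pintool to medium alone, comprising DMEM and 10% FBS. Emission at 535 nm following 485 nm excitation is quantified against fluorescein.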

[11] = qHTS assay to test for compound auto fluorescence at 590 nm (red) in HEK293 cell free culture (AID 720683)
Procedure, shortened: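 Red-channel autofluorescence of compounds in culture medium (DMEM, 10% FBS), no cells, measured at 540/590 nm. Rose Bengal sodium is the reference fluorophore for equivalence.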

[12] = qHTS assay to test for compound auto fluorescence at 590 nm (red) in HepG2 cell free culture (AID 720684)
Procedure, shortened: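 Plate contents were MEM with 10% FBS plus test compound or DMSO, no cells. Fluorescence was recorded with 540 nm excitation and 590 nm emission.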

[13] = qHTS assay to test for compound auto fluorescence at 460 nm (blue) in HepG2 cell free culture (AID 720685)
Procedure, shortened: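 Compound (23 nL) or DMSO pinned into cell-free MEM with 10% FBS; blue fluorescence read at 405/460 nm excitation/emission, expressed as auto-fluorescence equivalency to triamterene.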

[14] = qHTS assay to test for compound auto fluorescence at 535 nm (green) in HepG2 cell free culture (AID 720686)
[15] = qHTS assay to test for compound auto fluorescence at 460 nm (blue) in HepG2 cells (AID 720687)
Procedure, shortened: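 Blue-channel autofluorescence (Ex/Em 405/460 nm, triamterene-equivalent) was measured after 1 hr compound exposure at 37 C, 5% CO2. Cells were HepG2, plated overnight at 37 C in MEM plus 10% FBS.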

[16] = qHTS assay for small molecule disruptors of the mitochondrial membrane potential (AID 720635); note: potency is the fitted concentration of half-maximal effect
Procedure, shortened: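 Mitochondrial membrane potential tracked with Mito-MPS dye, red aggregates (ex 540/em 590 nm) against green monomers (ex 490/em 535 nm). Compound treatment 1 hr at 37C, dye 30 min in HepG2.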

[17] = qHTS assay to test for compound auto fluorescence at 535 nm (green) in HEK293 cells (AID 720680)
[18] = target: Glucocorticoid receptor (Homo sapiens) (UniProt P04150); assay: qHTS assay to identify small molecule antagonists of the glucocorticoid receptor (GR) signaling pathway (AID 720692; active = well fitted inhibition curve with a large enough effect in the signal ratio in the repeat runs, not every such curve was filed as active; the % refers to the signal ratio)
Procedure, shortened: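 Dexamethasone (5 nM final) stimulated a stably integrated GRE-beta-lactamase reporter in HeLa cells during 18 h co-incubation with compounds; signal was quantified as fluorescence intensity of B/G FRET substrate after 2 h.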

[19] = target: Glucocorticoid receptor (Homo sapiens) (UniProt P04150); assay: qHTS assay to identify small molecule agonists of the glucocorticoid receptor (GR) signaling pathway (AID 720691; active = well fitted activation curve with a large enough effect in the signal ratio in the repeat runs, not every such curve was filed as active; the % refers to the signal ratio)
Procedure, shortened: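 Reporter read-out: fluorescence intensity following 2 h room-temperature LiveBLAzer B/G FRET substrate loading. Prior step: GR-bla HeLa cells held 4 h, then treated 18 h at 37 C.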

[20] = qHTS assay for small molecule disruptors of the mitochondrial membrane potential - cell viability (AID 720634; calls by dose curve;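 note: human HepG2 liver cancer cells; series mostly up to about 83 µM; nearly all actives have a fitted effect of over 20% in size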)
Procedure, shortened: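 Measuring cytotoxicity alongside mitochondrial potential, the screen quantified ATP by luminescence in HepG2 cells after 1 hr compound incubation and a 30 min room-temperature CellTiter-Glo step.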

Measured: Potency

Chain of Glucocorticoid receptor (Homo sapiens) (P04150 whole entry, looked up): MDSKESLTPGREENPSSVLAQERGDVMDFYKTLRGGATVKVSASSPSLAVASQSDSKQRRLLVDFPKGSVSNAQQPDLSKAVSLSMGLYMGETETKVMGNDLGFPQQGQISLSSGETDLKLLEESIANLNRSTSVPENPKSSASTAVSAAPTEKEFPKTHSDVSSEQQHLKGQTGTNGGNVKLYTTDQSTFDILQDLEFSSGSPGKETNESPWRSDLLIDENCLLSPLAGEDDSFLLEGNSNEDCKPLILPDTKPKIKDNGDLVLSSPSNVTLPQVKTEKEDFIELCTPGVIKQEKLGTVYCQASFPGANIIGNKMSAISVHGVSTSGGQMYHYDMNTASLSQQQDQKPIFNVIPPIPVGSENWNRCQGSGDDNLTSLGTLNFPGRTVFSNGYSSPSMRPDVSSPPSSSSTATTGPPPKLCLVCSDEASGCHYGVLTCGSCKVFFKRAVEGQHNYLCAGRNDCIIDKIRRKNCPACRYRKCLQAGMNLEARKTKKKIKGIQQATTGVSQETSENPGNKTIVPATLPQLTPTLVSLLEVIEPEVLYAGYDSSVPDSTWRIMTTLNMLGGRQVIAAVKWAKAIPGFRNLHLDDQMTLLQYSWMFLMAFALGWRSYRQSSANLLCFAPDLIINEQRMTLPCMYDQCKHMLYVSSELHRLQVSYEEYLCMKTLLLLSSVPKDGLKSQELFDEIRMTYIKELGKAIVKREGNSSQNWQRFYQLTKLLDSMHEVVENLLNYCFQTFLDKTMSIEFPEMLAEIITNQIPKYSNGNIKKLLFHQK

CNC(=O)Oc1ccc2c(c1)[C@]1(C)CCN(C)[C@@H]1N2C
inactive: [1] | [2] | [3] | [4] | [5] | [6] | [7] | [8] | [9] | [10] | [11] | [12] | [13] | [14] | [15]

Cc1ccc([N+](=O)[O-])cc1S(=O)(=O)O
inactive: [1] | [2] | [3] | [4] | [16] | [5] | [6] | [7] | [8] | [17] | [9] | [10] | [11] | [12] | [13] | [14] | [15] | [18]

CC(C)CC(=O)CC(C)CC(C)C (stereo not given)
inactive: [1] | [2] | [3] | [4] | [16] | [5] | [7] | [17] | [9] | [10] | [12] | [13] | [14] | [19] | [18]

CC(CCl)OP(=O)(OC(C)CCl)OC(C)CCl (stereo not given)
inactive: [1] | [2] | [3] | [4] | [16] | [5] | [6] | [7] | [8] | [17] | [9] | [10] | [11] | [12] | [13] | [14] | [15] | [19]

CCNC(=S)NCC
inactive: [1] | [2] | [3] | [4] | [20] | [16] | [5] | [6] | [7] | [8] | [17] | [9] | [10] | [11] | [12] | [13] | [14] | [15]

CCOC(=O)n1ccn(C)c1=S
inactive: [1] | [2] | [3] | [4] | [16] | [5] | [7] | [8] | [9] | [10] | [11] | [12] | [13] | [14] | [19] | [18]

C[Si]1(C)O[Si](C)(C)O[Si](C)(C)O[Si](C)(C)O1
inactive: [1] | [2] | [3] | [4] | [20] | [16] | [7] | [8] | [9] | [10] | [11] | [12] | [13] | [14] | [15]

CCCCCCCCCCCC(=O)OC
inactive: [1] | [2] | [3] | [4] | [20] | [16] | [5] | [6] | [7] | [17] | [9] | [10] | [11] | [12] | [13] | [14] | [15] | [18]

Brc1ccc(Br)c(Br)c1
inactive: [1] | [2] | [3] | [4] | [20] | [7] | [9] | [10] | [12] | [13] | [14] | [15]

NCCCCCCN
inactive: [1] | [2] | [3] | [4] | [20] | [16] | [5] | [7] | [17] | [9] | [10] | [11] | [12] | [13] | [14] | [15]

CC(C)OP(=O)(CP(=O)(OC(C)C)OC(C)C)OC(C)C
inactive: [1] | [2] | [3] | [4] | [20] | [7] | [17] | [9] | [10] | [11] | [12] | [13] | [14]

CCOC(=O)c1ccc(N)cc1
inactive: [1] | [2] | [3] | [4] | [20] | [16] | [5] | [6] | [7] | [8] | [17] | [9] | [10] | [11] | [12] | [13] | [14] | [18]

Cc1ccc(S(=O)(=O)N=C=O)cc1
inactive: [1] | [2] | [3] | [4] | [20] | [16] | [5] | [6] | [7] | [8] | [17] | [9] | [10] | [11] | [12] | [13] | [14] | [15] | [18]

CCO[Si](CCCN)(OCC)OCC
inactive: [1] | [2] | [3] | [4] | [20] | [16] | [5] | [6] | [7] | [8] | [17] | [9] | [10] | [12] | [13] | [14] | [19] | [18]

CN(C)c1ccc(Cc2ccc(N(C)C)cc2)cc1
inactive: [1] | [2] | [3] | [4] | [20] | [5] | [6] | [7] | [9] | [10] | [11] | [12] | [13] | [14] | [18]
54.7 µM (active) and inactive: [16]

CCOCCOCCOCCO
inactive: [1] | [2] | [3] | [4] | [16] | [5] | [7] | [17] | [9] | [10] | [11] | [12] | [13] | [14] | [15]

CN1C(=O)CC[C@H]1c1cccnc1
inactive: [1] | [2] | [3] | [4] | [20] | [16] | [5] | [6] | [7] | [8] | [9] | [10] | [11] | [12] | [13] | [14] | [15]

CC(C)OC(=O)COc1ccc(Cl)cc1Cl
inactive: [1] | [2] | [3] | [4] | [20] | [16] | [5] | [6] | [7] | [17] | [9] | [10] | [12] | [13] | [14] | [15] | [19] | [18]
